We go through nine compounds from paper PMC5540273 (PLoS ONE, 2017).

Test systems include DYRK1B; DYRK2; EGFR; EIF2AK1; EPHA1; EPHA2; EPHA3; EPHA4; EPHA5; EPHA6; EPHA7; EPHA8; EPHB1; EPHB2; EPHB3; EPHB4; EPHB6; ERBB2; ERBB3; ERBB4.
Common to all, as to details: concentration: 1 μM, replicates: in singlicate; n = 1

Each structure is given as a SMILES string.
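Also: KINOMEscan kinase panel screen.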

In the case of `CCS(=O)(=O)c1ccc(OC)c(Nc2nccc(-c3c(-c4cccc(NC(=O)c5c(F)cccc5F)c4)nn4ncccc34)n2)c1` [GSK326180], the “%Inh” value in the assay with DYRK1B is reported as 0%; with DYRK2, 16%; with EGFR, 99.3%; with EIF2AK1, 0%; with EPHA1 it was 23%; in the assay with EPHA2, 0%. Besides, the “%Inh” value is on record as 12% in the assay with EPHA3; 100% with EPHA4; 0% in the assay on EPHA5; 100% with EPHA6; 5% with EPHA7; 24% in the assay with EPHA8. In addition, the “%Inh” value is reported as 15% in the assay with EPHB1; 12% in the assay with EPHB2; 100% in the assay on EPHB3; 12% in the assay on EPHB4; 16% in the assay with EPHB6; 99.3% in the assay with ERBB2. For the same compound, the “%Inh” value is reported as 0% in the assay with ERBB3 and 100% with ERBB4.

Regarding `COc1ccc(CNC(=O)NC2CCN(c3ccnc(Nc4ccc(F)cc4)n3)CC2)cc1` [GSK1379788], the “%Inh” value in the assay with DYRK1B was found to be 0%; in the assay on DYRK2, 0%; in the assay on EGFR it was 13%; in the assay with EIF2AK1 it was 0%; in the assay with EPHA1, 7%; with EPHA2 it was 1%. The “%Inh” value in the assay on EPHA3 was found to be 1%; in the assay on EPHA4 it was 0%; in the assay with EPHA5, 0%; with EPHA6 it was 0%; in the assay with EPHA7, 0%; in the assay with EPHA8 it was 0%. Further, the “%Inh” value with EPHB1 is given as 1%; in the assay on EPHB2, 0%; with EPHB3, 0%; in the assay on EPHB4 it was 7%; with EPHB6, 38%; in the assay with ERBB2, 34%. For the same compound, the “%Inh” value in the assay with ERBB3 was 10%; in the assay on ERBB4, 25%.

With `COc1cc(Nc2nccc(N3CCC(NC(=O)c4cc5ccccc5s4)C3)n2)cc(OC)c1OC` (stereo not drawn) [GSK1379760], the “%Inh” value with DYRK1B is given as 33%; with DYRK2 it was 19%; in the assay with EGFR, 45%; with EIF2AK1 it was 0%; in the assay on EPHA1 it was 3%; with EPHA2 it was 9%. The “%Inh” value in the assay on EPHA3 is recorded as 0%; in the assay with EPHA4, 7%; with EPHA5, 0%; in the assay with EPHA6 it was 5%; in the assay with EPHA7, 4%; in the assay on EPHA8, 17%. Further, the “%Inh” value in the assay with EPHB1 worked out at 6%; with EPHB2, 26%; in the assay on EPHB3, 5%; in the assay with EPHB4, 15%; in the assay with EPHB6, 61%; in the assay with ERBB2 it was 6%. Also, the “%Inh” value is recorded as 12% with ERBB3 and 0% in the assay on ERBB4.

For the compound `O=c1[nH]cc(-c2ccc(N3CCOCC3)cc2)c2sc(-c3cn[nH]c3)cc12` [GSK2276055], the “%Inh” value is on record as 100% with DYRK1B; 89% in the assay on DYRK2; 18% in the assay with EGFR; 0% with EIF2AK1; 0% in the assay on EPHA1; 0% with EPHA2. Moreover, the “%Inh” value came out at 30% with EPHA3; 0% in the assay with EPHA4; 0% in the assay with EPHA5; 0% in the assay on EPHA6; 9% in the assay on EPHA7; 12% in the assay on EPHA8. Also, the “%Inh” value in the assay with EPHB1 came out at 6%; in the assay on EPHB2 it was 0%; with EPHB3, 0%; in the assay with EPHB4 it was 2%; with EPHB6, 31%; in the assay on ERBB2, 3%. Further, the “%Inh” value with ERBB3 is reported as 0%; with ERBB4 it was 24%.

For the compound `COc1ccc(-c2coc3ccc(-c4nnc(SCc5ccc(OC)c(C(F)(F)F)c5)o4)cc23)cc1`, the “%Inh” value in the assay on DYRK1B is 0%; with DYRK2, 14%; in the assay with EGFR, 0%; with EIF2AK1 it was 5%; in the assay on EPHA1, 0%; with EPHA2 it was 2%. The “%Inh” value in the assay with EPHA3 came to 0%; in the assay with EPHA4, 8%; in the assay on EPHA5 it was 18%; in the assay with EPHA6, 17%; with EPHA7, 19%; with EPHA8 it was 14%. Besides, the “%Inh” value in the assay on EPHB1 was found to be 26%; with EPHB2, 24%; in the assay with EPHB3, 20%; with EPHB4 it was 0%; in the assay with EPHB6 it was 16%; in the assay on ERBB2 it was 19%. For the same compound, the “%Inh” value in the assay on ERBB3 was found to be 28%; in the assay with ERBB4, 21%.

As to `COc1ccc(Nc2nccc(NCCNC(=O)c3cc4ccccc4s3)n2)cc1` [GSK1379896], the “%Inh” value in the assay with DYRK1B is reported as 0%; in the assay with DYRK2, 5%; in the assay with EGFR, 19%; in the assay on EIF2AK1, 0%; in the assay with EPHA1, 0%; in the assay on EPHA2, 8%. Further, the “%Inh” value in the assay with EPHA3 was 0%; with EPHA4, 0%; with EPHA5, 0%; with EPHA6, 0%; in the assay with EPHA7 it was 0%; in the assay on EPHA8, 3%. Further, the “%Inh” value with EPHB1 is on record as 16%; in the assay with EPHB2, 0%; in the assay on EPHB3, 5%; with EPHB4 it was 0%; in the assay on EPHB6, 0%; in the assay on ERBB2 it was 4%. In addition, the “%Inh” value in the assay on ERBB3 and in the assay with ERBB4 was 0% throughout.

As to `c1ccc(-c2n[nH]cc2Nc2ccnc3ccccc23)nc1` [GW694077], the “%Inh” value is on record as 100% in the assay with DYRK1B; 90% in the assay with DYRK2; 15% with EGFR; 0% in the assay on EIF2AK1; 0% in the assay on EPHA1; 0% with EPHA2. In addition, the “%Inh” value with EPHA3 was determined as 0%; in the assay on EPHA4 it was 4%; in the assay with EPHA5, 0%; in the assay on EPHA6, 0%; with EPHA7 it was 11%; in the assay on EPHA8 it was 21%. For the same compound, the “%Inh” value is recorded as 18% with EPHB1; 0% in the assay on EPHB2; 1% with EPHB3; 0% in the assay on EPHB4; 0% with EPHB6; 0% in the assay with ERBB2. Besides, the “%Inh” value in the assay on ERBB3 was found to be 4%; in the assay with ERBB4 it was 0%.

Turning to `FC(F)(F)c1ccc(/C=C/c2cncnc2Nc2ccc3[nH]c(Cc4ccccc4)nc3c2)cc1` [GW709199], the “%Inh” value with DYRK1B was 31%; with DYRK2, 0%; in the assay with EGFR, 46%; in the assay with EIF2AK1, 0%; in the assay with EPHA1 it was 10%; in the assay with EPHA2, 12%. The “%Inh” value in the assay with EPHA3 is reported as 0%; in the assay with EPHA4, 0%; with EPHA5, 0%; in the assay with EPHA6 it was 0%; in the assay with EPHA7 it was 0%; with EPHA8, 1%. Besides, the “%Inh” value in the assay on EPHB1 turned out to be 9%; with EPHB2, 7%; in the assay on EPHB3 it was 5%; in the assay with EPHB4 it was 37%; in the assay with EPHB6, 0%; in the assay with ERBB2 it was 69%. The “%Inh” value with ERBB3 amounted to 69%; in the assay on ERBB4, 72%.

Turning to `CN(c1ccc(NC(=O)Nc2cc(C(F)(F)F)ccc2F)cc1)c1ccnc(Nc2ccc(S(N)(=O)=O)cc2)n1` [GW809893], the “%Inh” value in the assay with DYRK1B was 10%; in the assay with DYRK2 it was 14%; with EGFR it was 4%; in the assay with EIF2AK1, 10%; with EPHA1, 97.4%; in the assay with EPHA2 it was 96.1%. Also, the “%Inh” value in the assay on EPHA3 is 78%; in the assay on EPHA4, 96.9%; in the assay with EPHA5, 97.5%; in the assay with EPHA6, 98.5%; in the assay on EPHA7 it was 97.9%; with EPHA8, 99.9%. The “%Inh” value in the assay on EPHB1 was found to be 97.5%; in the assay with EPHB2 it was 95.7%; in the assay on EPHB3 it was 50%; in the assay on EPHB4, 95%; in the assay on EPHB6, 98.8%; with ERBB2 it was 0%. In addition, the “%Inh” value in the assay on ERBB3 is given as 35%; with ERBB4, 0%.
